About 1,000 (0.32%) of roughly 310,000 compounds were called active. No rule for the calls is given here. Not all results are given here. Potency and affinity values are given separately.

A short description of the assay: PhoP regulon inhibitors, Salmonella typhi PhoP promoter GFP reporter, confirmatory (AID 1850).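 Also: 0% = induced wells with vehicle and 100% = uninduced wells.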 The settings on record: fluorescence, 4 h, at 50 µM, stronger effect = higher value.
The term inhibition denotes the relative decrease from the control value, in per cent. In the case of `O=C(NNC(=O)c1nn(-c2ccc(F)cc2)ccc1=O)c1ccc(Cl)cc1`, the inhibition is 1.15% (inactive).

Consider `CC1(CC(=O)N/N=C/c2cc3c(cc2Br)OCO3)OCCO1`, for which the inhibition was 5.58% (inactive). `CC1(CC(=O)N/N=C/c2cc(Br)c(O)cc2O)OCCO1`: the inhibition is -8.89% (inactive). For the compound `CCN(C1CCCCC1)S(=O)(=O)c1c(C)n(C)c(=O)n(C)c1=O`, the inhibition is -2.91% (inactive).

Regarding `Cc1cc(C)c(NC(=O)c2cn3c4c(c(N5CCN(C)CC5)c(F)cc4c2=O)OCC3C)c(C)c1` (stereo unspecified), the inhibition was 1.68% (inactive). Take `CCOc1ccc(NC(=O)c2ccc(NC(=O)c3cn4c5c(c(N6CCN(C)CC6)c(F)cc5c3=O)OCC4C)cc2)cc1` (stereo unspecified): the inhibition was -0.94% (inactive). The result for `CCn1cc(C(=O)O)c(=O)c2cc(F)c(N/N=C/c3ccccc3)cc21` reads -3.82% (inactive); that for `CCOC(=O)C1CN(c2cc3c(cc2F)c(=O)c(C(=O)O)cn3CC)OC1C(=O)OCC` (stereo unspecified), -4.02% (inactive); that for `Cc1c(-n2cc(C(=O)O)c(=O)c3cc(F)c(N4CCCC4)c(F)c32)c(=O)n(-c2ccccc2)n1C`, -2.73% (inactive).

For the compound `CCOC(=O)c1cnc2cc(F)c(F)cc2c1N1CCN(C)CC1`, the inhibition was -5.38% (inactive). As for `O=C(Nc1cccc(F)c1)OC(CN1CCCCC1)C(F)(F)F` (stereo unspecified), the figure is 6.26% (inactive); as for `CC1(C)Cc2c(cnn2-c2ccc(F)cc2)C(NC(=O)CN2CCCCC2=O)C1` (stereo unspecified), -4.07% (inactive). As for `CCCNC(=S)N1CCN(C)CC1`, the figure is -12.9% (inactive); as for `CCOC(=O)c1ccc(Nc2nnc(C(C)(C)C)c(=O)[nH]2)cc1`, -2.27% (inactive); as for `Cc1ccc(C(=O)CSc2nnc(C(C)C)n2C)cc1C`, -9.07% (inactive).

On to `O=C(c1ccc2nc(Cc3ccccc3F)oc2c1)N1CCCC1`, for which the inhibition is -15.9% (inactive). `C/C(=N\OC(=O)c1c(-c2ccccc2Cl)noc1C)c1nccs1`: the inhibition is -7.14% (inactive). As for `COCCn1c(N)c(N(Cc2ccccc2)C(=O)c2oc3ccccc3c2C)c(=O)[nH]c1=O`, the inhibition is -2.04% (inactive). The result for `CCOc1ccccc1N1CCN(C(=S)NCc2ccco2)CC1` reads -6.16% (inactive); that for `CC(=O)c1cnc2nc(C(F)(F)F)nn2c1C`, -10.3% (inactive). `CCCCCCCCn1c2c(c(=N)c3c1CCC3)CCCC2`: the inhibition is -5.2% (inactive).

Take `CCCCn1c2c(c(=N)c3c1CCC3)CCC2`: the inhibition is -3.76% (inactive). As for `CCCn1c2c(c(=N)c3c1CCC3)CCC2`, the figure is -2.65% (inactive); as for `CCCCCCn1c2c(c(=N)c3c1CCC3)CCC2`, 12% (inactive); as for `CC(NC(=O)CNC(=O)c1sc2ccccc2c1Cl)c1ccc(S(N)(=O)=O)cc1` (stereo unspecified), 3.29% (inactive).

In the case of `CC1=CC(C)(C(Cl)Cl)C(C)=CC1=O` (stereo unspecified), the inhibition was -0.04% (inactive).
